Most compounds without a hit are left out; they make up all but 3.4% or so of the library.
AmpC no deterg – inhibitors of E. coli AmpC beta-lactamase without detergent; P00811; AmpC nitrocefin hydrolysis, absorbance 480 nm, 0.0001% Triton; Potency, µM (doses to about 57.1 µM), without a hit: top-dose activity change, negative = inhibition, usual class: inhibitors; 330,000 compounds, 0.52% hits; AID 485341;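 note: plate controls were no compound for no effect and no enzyme for full effect; nearly all actives have a fitted effect of over 20% in size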
Target sequence (P00811 whole entry, looked up): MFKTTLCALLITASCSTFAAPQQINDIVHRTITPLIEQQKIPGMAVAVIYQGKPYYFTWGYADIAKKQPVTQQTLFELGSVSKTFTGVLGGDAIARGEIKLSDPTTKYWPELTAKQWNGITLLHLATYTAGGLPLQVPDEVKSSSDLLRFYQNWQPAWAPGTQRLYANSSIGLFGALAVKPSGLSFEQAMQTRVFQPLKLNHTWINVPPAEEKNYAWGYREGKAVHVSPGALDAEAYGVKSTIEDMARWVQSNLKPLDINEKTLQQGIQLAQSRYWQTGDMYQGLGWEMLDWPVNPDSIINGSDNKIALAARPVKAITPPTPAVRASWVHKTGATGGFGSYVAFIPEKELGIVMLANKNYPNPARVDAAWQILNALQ
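20 mM phosphate pH 7.0 + 0.01% (detergent screen) or 0.0001% Triton X-100; 5.3 nM AmpC reagent; cpd preinc 15 min RT; nitrocefin (800 uM stock) to start; A480 q20 s × 4 min; Activity was normalised to no-enzyme and no-compound control wells.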
Giardia FBPA inh – inhibitors of Giardia lamblia fructose-1,6-bisphosphate aldolase. A8B2U2. AID 2451. 290,000 compounds, 0.71% hits. Potency, µM (top dose mostly 59.6 µM), for inactives: at the top dose activity, negative = inhibition, usual class: inhibitors. purified Giardia FBPA; note: nearly all actives have a fitted effect of over 55% in size
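40 nM FBPA preincubated 10 min at RT with compound (up to 57.5 uM final), then substrate plus GAPDH/TPI/NAD/arsenate coupling and diaphorase/resazurin added. Fluorescence read after 20 min at RT, 525/598 nm.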
Sm TGR block – S. mansoni TGR enzyme inhibition; Q962Y6; purified TGR, DTNB reduction, TNB absorbance 405 nm; Potency, µM (doses to about 114 µM), for the others: top-dose activity change, negative = inhibition, actives largely listed as inhibitors; 360,000 compounds, 3% hits; AID 485364; note: nearly all actives have a fitted effect of over 60% in size
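Kinetic colorimetric format: TGR-catalysed, NADPH-driven DTNB reduction monitored via TNB absorbance. Enzyme dispensed at 20 nM; compound exposure 15 min at room temperature before reaction start.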
RE007 growth inh – less growth of the S. pombe RE007 Vpr strain; Potency, µM (top dose mostly 92.2 µM), for the others: top-dose activity change, negative = less growth, most hits filed as inhibitors; 360,000 compounds, 0.21% hits; S. pombe RE007 Vpr strain, BacTiter-Glo ATP luminescence, 24 h; active = well fitted falling curve with a large enough effect; inconclusive = small, poorly fitted or top-dose-only effect; inactive = no such curve, though single readings can be large or run the other way; note: nearly all actives have a fitted effect of over 50% in size
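Fission yeast strain RE007, carrying one chromosomally integrated HIV-1 vpr copy, was seeded at OD 0.01 in PMG+AL medium with 23 nL pinned compound. After 24 h at 30 °C and 99% humidity, viability was read by BacTiter-Glo luminescence.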
AmpC detergent – blocks E. coli AmpC beta-lactamase in detergent assay. P00811. AmpC hydrolysis of nitrocefin, absorbance 480 nm, 0.01% Triton. Potency, µM (highest dose often 114 µM), for inactives: at the highest dose activity change, negative = inhibition, actives largely listed as inhibitors. 370,000 compounds, 0.041% hits;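 note: 0% = no-compound wells and -100% = no-enzyme wells; nearly all actives have a fitted effect of over 25% in size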
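AmpC (5.3 nM in the dispensed reagent) in 20 mM phosphate pH 7.0 with 0.01% (detergent screen) or 0.0001% Triton X-100 was preincubated with compounds for 15 min at room temperature. Nitrocefin was then added from an 800 uM solution, and hydrolysis was followed at 480 nm.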
Active calls of the source: *; ? = inconclusive; · = no result given; [ ] = remark or other dose. Unless noted, calls come from the whole dose curve; as a rule, active = well fitted curve in the direction sought with a large enough effect; inconclusive = small, poorly fitted or top-dose-only effect, or another doubt; inactive = no such curve, though single readings can be large; an effect the other way counts as inactive or inconclusive. Unless noted, % is set by controls: 0 for no effect and ±100 for the full control effect; potency is the fitted concentration of half-maximal effect.

SMILES	AmpC no deterg	Giardia FBPA inh	Sm TGR block	RE007 growth inh	AmpC detergent
COc1ccc(C2=CC(=O)CC(c3ccc(F)cc3)C2)cn1 (stereo not given)	·	·	·	-8.2%	·
COc1ccc(CCn2c(C)ccc2C)cc1OC	50.9%	-20.3%	?	·	?
COCCn1c(SCC(=O)N2CCCc3ccccc32)nnc1-c1ccco1	-14.5%	2.1%	?	5.3%	-7.4%
COCCNC(=O)C(=O)NCC(c1cccnc1)N1CCN(c2ccccc2)CC1 (stereo not given)	·	·	?	·	-5.3%
CN(C)S(=O)(=O)c1ccccc1N=C=S	-5.7%	-11.5%	15.8µM*	9.1%	-3.4%
Cc1oc(-c2ccc(Cl)cc2)nc1CS(=O)CC(=O)NCc1ccc2c(c1)OCO2 (stereo not given)	58.4%	-9.9%	14.1µM*	-7.0%	-8.3%
CSc1ncc(C(=O)NCc2cccc(F)c2)c(-c2ccccc2)n1	·	·	-1.7%	·	4.2%
CC1CC(C)CN(C(=O)Cn2c(=O)n(CCCCC(=O)NC3CCCC3)c(=O)c3ccccc32)C1 (stereo not given)	-23.2%	4.5%	28.2µM*	3.4%	?
CCN(CC)c1ccc(CC2C(=O)N(C)C(=O)N(C)C2=O)cc1	-11.4%	-22.1%	14.1µM*	-16.7%	-8.0%
C[C@@H]1CN([C@H](C)CO)C(=O)CCCn2nncc2CO[C@@H]1CN(C)C(=O)Nc1ccc(N2CCN(C)CC2)cc1	·	·	·	-13.1%	·
NC(C(=O)O)C(c1ccccc1)C(F)F (stereo not given)	-10.8%	?	56.2µM*	-8.3%	-0.3%
CCCc1nc(NC2CCCCC2)c(C#N)c2c1COC(C)(C)C2	-15.8%	-0.8%	0.0%	-16.7%	-11.2%
CCc1ccc(-c2nc(CS(=O)CC(=O)NCc3cccnc3)c(C)o2)cc1 (stereo not given)	20.0%	3.1%	39.8µM*	14.4%	2.3%
Cc1ccccc1NC(=O)/C(=C/c1ccccc1)c1ccccc1	-31.4%	0.8%	12.5%	1.5%	4.2%
O=C(C1Cc2ccccc2CN1S(=O)(=O)c1ccccc1[N+](=O)[O-])N1CCOCC1 (stereo not given)	-1.7%	·	·	-13.6%	·
COc1ccc(Br)cc1CN(C)C(=O)c1ccc2c(c1)NC(=O)C(C)S2 (stereo not given)	32.2%	5.0%	4.7%	22.8%	1.2%
COc1ccc(Cl)cc1S(=O)(=O)N1CCN(CC(=O)Nc2ccccc2C(F)(F)F)CC1	·	·	12.8%	·	6.6%
CCCC(=O)OCCNc1cc(SCCC(=O)OC)c2nonc2c1[N+](=O)[O-]	17.5%	-26.3%	3.55µM*	2.8%	-1.0%
CCN(c1ccccc1)S(=O)(=O)c1ccc(Cl)c(NC(=O)COC(=O)c2ccc(O)cc2)c1	-26.4%	10.0%	-3.5%	24.3%	-3.0%
CC(COc1ccccc1)N(CCCl)Cc1ccccc1 (stereo not given)	-15.3%	5.7%	25.1µM*	-12.0%	-1.8%
COc1cc(NC(=O)CSc2ccc(-c3ccco3)nn2)cc(OC)c1	-34.4%	·	31.6µM*	-7.1%	4.6%
Cc1ccc(N)cc1O	-19.7%	·	6.31µM*	-2.7%	-0.3%
N#CC1=C(N)OC2=C(CC/C2=C\c2ccccc2)C1c1ccccc1 (stereo not given)	11.2µM*	13.6%	11.2µM*	-23.5%	4.7%
CCN(CC)c1ccc(C=C2C(=O)N(C)C(=S)N(C)C2=O)o1	-36.3%	-2.2%	44.7µM*	-19.0%	1.4%
COC(=O)c1c(NC(=O)CSc2nnnn2C)sc(C)c1C	-1.5%	-8.1%	3.2%	5.0%	?
SMILES	AmpC no deterg	Giardia FBPA inh	Sm TGR block	RE007 growth inh	AmpC detergent
O=C1C=CC(=O)N1CCNc1ncc(C(F)(F)F)cc1Cl	-12.8%	-17.5%	0.398µM*	2.51µM*	?
Cc1ccc(S(=O)(=O)N2CCOC23CCN(C(=O)c2ccc(Cl)cc2Cl)CC3)cc1	74.4%	0.3%	7.94µM*	3.3%	3.0%
NS(=O)(=O)c1ccc(Nc2nc(-c3cccc([N+](=O)[O-])c3)cs2)cc1	-35.2%	-6.2%	0.3%	11.3%	2.7%
O=C1NC(=O)N(c2ccccc2)C(=O)/C1=C\c1ccccc1[N+](=O)[O-]	-8.3%	-7.8%	3.55µM*	-5.3%	-0.5%
CCn1c(SCC(=O)N2c3ccccc3Sc3ccccc32)nnc1-c1ccco1	53.5%	6.7%	14.1µM*	1.0%	?
O=C(O)c1ccc2c(c1)C(=O)N([C@H](Cc1ccc(O)c(O)c1)C(=O)O)C2=O	-14.8%	-15.3%	12.6µM*	·	?
Cc1oc(-c2ccc(Cl)cc2)nc1CS(=O)CC(=O)NCCc1ccccc1 (stereo not given)	·	·	22.4µM*	·	18.1%
CCN(CC)CCNC(=O)c1ccc2nc(CCc3ccccc3)oc2c1	·	·	0.4%	·	2.7%

Assay outcomes as filed in PubChem.
